A selection: hits, their analogues and other compounds. The true share with any hit is near 1.3%.
MCL1 BIM primary: inhibitors of MCL1 binding to BIM-BH3, primary screen, biochemical, fluorescence polarization; GST-MCL1 / FITC-Bim-BH3 fluorescence polarization; Induced myeloid leukemia cell differentiation protein Mcl-1 (Homo sapiens), Q07820; inhibition, % at 10.9 µM; actives 0.68% (n = 320,000);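 active means inhibition above the mean inhibition of all tested compounds plus 3 SD, set per campaign, cut at about 40% in these data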;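 further: higher means more loss of mP so more displacement of Bim peptide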
Bcl-xL primary: inhibitors of human Bcl-xL, primary screen, biochemical, fluorescence polarization, HTS; Bcl-2-like protein 1 (Homo sapiens), Q07817; GST-Bcl-xL / FITC-Bim BH3 peptide fluorescence polarization; inhibition, % at 10.9 µM; actives 0.7% (n = 320,000);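 active means inhibition above the mean of all tested compounds plus 3 SD, cutoff set per campaign, cut at about 30% in these data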;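 further: inhibitors lower millipolarization by displacing the labeled peptide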
E coli Lon inh: inhibitors of E. coli Lon protease, primary screen, biochemical, fluorescence polarization; AID 602123, 2011; actives 0.42% (n = 360,000); inhibition, % at 7.94 µM; purified E. coli Lon protease; in the data active means inhibition above about 13%, passing the limit was not always enough
Target sequence (P0A9M0 whole entry, looked up): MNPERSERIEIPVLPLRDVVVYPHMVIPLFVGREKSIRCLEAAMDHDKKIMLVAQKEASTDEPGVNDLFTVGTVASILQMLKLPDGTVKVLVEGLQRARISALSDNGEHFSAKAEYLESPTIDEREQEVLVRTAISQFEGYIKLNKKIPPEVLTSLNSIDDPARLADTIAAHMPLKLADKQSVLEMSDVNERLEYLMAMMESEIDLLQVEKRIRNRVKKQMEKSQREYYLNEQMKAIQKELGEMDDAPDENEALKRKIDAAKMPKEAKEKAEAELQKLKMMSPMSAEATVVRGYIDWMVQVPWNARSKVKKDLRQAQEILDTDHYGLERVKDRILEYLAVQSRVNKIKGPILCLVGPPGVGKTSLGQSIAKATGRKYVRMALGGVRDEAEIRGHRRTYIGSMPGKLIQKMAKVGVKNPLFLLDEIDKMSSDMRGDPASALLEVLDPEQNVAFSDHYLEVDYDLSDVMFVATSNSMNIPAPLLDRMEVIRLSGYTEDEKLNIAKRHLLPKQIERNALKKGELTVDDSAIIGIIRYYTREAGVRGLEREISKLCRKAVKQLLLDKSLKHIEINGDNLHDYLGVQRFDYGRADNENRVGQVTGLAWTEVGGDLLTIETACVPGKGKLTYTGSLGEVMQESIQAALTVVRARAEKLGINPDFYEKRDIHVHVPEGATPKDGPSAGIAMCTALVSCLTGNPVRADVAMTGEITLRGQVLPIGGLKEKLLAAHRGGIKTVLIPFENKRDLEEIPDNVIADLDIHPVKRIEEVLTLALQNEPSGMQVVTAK
GLD-1 TGE inh: GLD-1/TGE RNA complex disruptors, primary screen, biochemical, fluorescence polarization; Female germline-specific tumor suppressor gld-1 (Caenorhabditis elegans), Q17339; purified GLD-1 + fluorescein TGE RNA; inhibition, % at 5.96 µM; actives 0.44% (n = 320,000); AID 2280, 2010;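 active means percent inhibition above a per-plate cutoff, the plate mean of test compounds plus 3 SD, cut at about 30% in these data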
LANA DNA inh: inhibitors of KSHV C-LANA binding to DNA, primary screen, biochemical, fluorescence polarization, FAM-LBS DNA, MBP-C-LANA, single point; inhibition, % at 9 µM; Kaposi's sarcoma herpesvirus LANA C-terminal domain (residues 932-1162) DNA binding; actives 0.078% (n = 340,000);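 active means highest replicate inhibition at or above 60% at 9 µM, even if other replicates fall short; inactive means all replicates below 60% inhibition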
Keap1-Nrf2 PPI: Keap1-Nrf2 protein-protein interaction inhibitors, primary screen, biochemical, fluorescence polarization, single point; Kelch-like ECH-associated protein 1 (Homo sapiens), Q14145; Keap1 Kelch-Nrf2 peptide fluorescence polarization, 1536-well; inhibition, % at 9.4 µM; actives 0.15% (n = 340,000); AID 504523, 2011; in the data active means inhibition above about 12%;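 further: human Keap1 Kelch domain with fluorescein labeled Nrf2 9mer peptide probe; higher means more block of Keap1 binding to Nrf2 peptide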
E coli Lon conf: E. coli Lon protease inhibitor retest, confirmation, biochemical, fluorescence polarization. shares compounds with E coli Lon inh. purified E. coli Lon. actives 31% (n = 1,400). AID 602230, 2012. inhibition, % at 7.94 µM; in the data active means inhibition above about 16%
Each line names hits and unclear results; the compound was inactive in the other large screens (follow-up assays come after a bar, where shown).

O=[N+]([O-])c1ccc(/C=C2\CCC(C3=CCCC3)=C2N2CCOCC2)cc1	none
CCOc1ccccc1C(=O)NCC(=O)OCC(=O)c1c(N)n(C)c(=O)n(C)c1=O	none (no result: MCL1 BIM primary, Bcl-xL primary)
O=C(Cc1cccc2ccccc12)Nc1nc2ccccc2[nH]1	E coli Lon inh 65 | E coli Lon conf inactive
O=S(=O)(Nc1cccc(S(=O)(=O)N2CCCC2)c1)c1ccc(Cl)cc1	E coli Lon inh 101 (no result: MCL1 BIM primary, Bcl-xL primary) | E coli Lon conf inactive
NS(=O)(=O)c1ccc(N/N=C/c2ccc(O)c(O)c2O)c([N+](=O)[O-])c1	E coli Lon inh 21 (no result: MCL1 BIM primary, Bcl-xL primary, GLD-1 TGE inh) | E coli Lon conf 38
CC(=O)C1=C(O)C(=O)N(c2ccc(Br)cc2)C1c1ccc(Br)cc1 (stereo unspecified)	E coli Lon inh 30 | E coli Lon conf inactive
COC(=O)N1CCCC(c2cc(C(=O)Nc3ccccc3Cl)no2)C1 (stereo unspecified)	E coli Lon inh 52 (no result: MCL1 BIM primary, Bcl-xL primary, GLD-1 TGE inh, LANA DNA inh, Keap1-Nrf2 PPI) | E coli Lon conf inactive
O=c1[nH]c(=S)[nH]c2c1C(c1ccc(F)cc1)OC(CCC(F)(F)F)C2 (stereo unspecified)	none (no result: MCL1 BIM primary, Bcl-xL primary, GLD-1 TGE inh, LANA DNA inh, Keap1-Nrf2 PPI)
COC(=O)CCC(=O)OC1(C)C(=O)C=C2C=C(C3CC3)N(Cc3ccc4c(c3)OCO4)C=C2C1=O (stereo unspecified)	none
O=C(c1nc2ccccn2c1CN1CCCC(O)C1)N1CCN(C2CCCCC2)CC1 (stereo unspecified)	E coli Lon inh 19 | E coli Lon conf inactive
CCCNC(=O)c1ccc2c(=O)c(O)c(-c3cccc(Br)c3)[nH]c2c1	E coli Lon inh 143 | E coli Lon conf 135
CCNC(=S)N=Nc1c(O)[nH]c2ccc(C(C)C)cc12	E coli Lon inh 23 | E coli Lon conf 20
COC(=O)CCCC1=CC2=C(c3ccccc3)C(=O)C(C)(OC(=O)C3CCCC3)C(=O)C2=CN1Cc1ccco1 (stereo unspecified)	none
CCCNC(=O)c1ccc2c(=O)c(O)c(-c3ccc(F)cc3)[nH]c2c1	E coli Lon inh 163 | E coli Lon conf 100
COc1ccc(CN2CCN(C(=O)C3CCC(CNS(=O)(=O)c4ccccc4)CC3)CC2)c(OC)c1OC (stereo unspecified)	E coli Lon inh 143 | E coli Lon conf inactive
Cc1ccsc1C1Nc2ccc3ncccc3c2C2=C1C(=O)CC(C)(C)C2 (stereo unspecified)	E coli Lon inh 22 | E coli Lon conf inactive
CN1C(=O)c2ccccc2OC1(C)Cc1ccccc1 (stereo unspecified)	none
Cn1c(O)c(N=NC(=O)CNC(=O)c2cccnc2)c2ccccc21	E coli Lon inh 19 | E coli Lon conf inactive
COc1cc2ccnc(Cc3cccc(OC)c3OC)c2cc1OC	none
COc1ccc(NC(=O)CN(C)S(=O)(=O)c2ccc3c(c2)CCC(=O)N3)c(OC)c1	none
CN(/N=C/c1ccc(N(C)C)cc1)C1=NS(=O)(=O)c2ccccc21	E coli Lon inh 47 | E coli Lon conf inactive
CSc1cccc(NC(=O)C2CC(=O)N(c3ccc4c(c3)OCCO4)C2)c1 (stereo unspecified)	none (no result: MCL1 BIM primary, Bcl-xL primary, GLD-1 TGE inh, LANA DNA inh, Keap1-Nrf2 PPI)
COC(=O)c1ccc(C(=O)OC)c(NC(=O)COC(=O)CC2CC3CCC2C3)c1 (stereo unspecified)	none
Cc1ccc(S(=O)(=O)NNC(=S)Nc2ccccc2)cc1	E coli Lon inh 22 | E coli Lon conf inactive
CC(C)CC(NC(=O)OC(C)(C)C)C(=O)O (stereo unspecified)	E coli Lon inh 19 | E coli Lon conf inactive
Nc1c(Cl)cc(-c2[nH]c3cc(C(=O)NCCO)ccc3c(=O)c2O)cc1Cl	E coli Lon inh active | E coli Lon conf 193
Cc1cc(C)c(NC(=O)Cn2c(=O)c3cccn3c3ccccc32)c(C)c1	none
C=CC[C@H](CC(=O)N(CCO)Cc1ccccc1)C(=O)N[C@@H](COC(=O)[C@@H](CC=C)CC(=O)OC(C)(C)C)Cc1c[nH]c2ccccc12	E coli Lon inh 21 (no result: MCL1 BIM primary, Bcl-xL primary) | E coli Lon conf inactive
CCO[C@@H]1OC(C(=O)O)=C[C@H](C)[C@H]1CCCO	none
CCOC(=O)CC(=O)CSc1nc(C)cc(-c2cccnc2)c1C#N	none
CCOC(=O)c1ccccc1NC(=O)COC(=O)CSc1ccccc1	none
CC1(C)NC(=O)N(CC(=O)N2CCN(c3ccc([N+](=O)[O-])cc3)CC2)C1=O	none
Cc1c(C(=O)Nc2ccc(C(F)(F)F)cc2)sc2ncn(CC(=O)N3CCN(c4ccccn4)CC3)c(=O)c12	none
CC(C)c1onc(C(=O)Nc2cccnc2Cl)c1[N+](=O)[O-]	E coli Lon inh 19 | E coli Lon conf inactive
CCOCCn1cnc2sc(C(=O)NCC(=O)OCC)c(C)c2c1=O	E coli Lon inh 15 | E coli Lon conf inactive
Cc1cccc(C)c1NC(=O)CN(C)C(=O)CC1OC(=O)c2ccccc21 (stereo unspecified)	none
Cc1ccc(S(=O)(=O)n2cc(-c3ccccc3)c(N)n2)cc1	E coli Lon inh 15 | E coli Lon conf inactive
Cc1cccc(NC(=O)CSc2nnc(-c3ccco3)c(-c3ccco3)n2)c1	none (no result: MCL1 BIM primary, Bcl-xL primary, GLD-1 TGE inh)
O=C(Nc1ccccc1)c1ccc(-c2ccc([N+](=O)[O-])cc2)o1	E coli Lon inh 30 | E coli Lon conf inactive
CCCOC(=O)C1C2C=CC(C2)C1C(=O)OCC(=O)c1ccccc1 (stereo unspecified)	E coli Lon inh 25 | E coli Lon conf 87
COC1=C(OC)C(=O)C(CCCCCCCCCCO)=C(C)C1=O	none (no result: MCL1 BIM primary, Bcl-xL primary, GLD-1 TGE inh, LANA DNA inh, Keap1-Nrf2 PPI)
O=C(NCCCO)c1ccc2[nH]c3ccccc3c2c1	none
O=C1C2C(C(=O)N1/N=C/c1cc([N+](=O)[O-])ccc1O)C1C=CC2C12CC2 (stereo unspecified)	none
COc1ccc(N2C(=O)C3CCCN3C2c2ccccc2)cc1 (stereo unspecified)	E coli Lon inh 16 | E coli Lon conf inactive
COc1ccc(C2C3=C(CC(C)(C)CC3=O)Oc3ncn4nc(-c5ccccc5)nc4c32)cc1 (stereo unspecified)	E coli Lon inh 26 (no result: MCL1 BIM primary, Bcl-xL primary, GLD-1 TGE inh) | E coli Lon conf inactive
Cc1cccc(N2N=C(C(=O)O)CCC2=O)c1	E coli Lon inh 37 | E coli Lon conf inactive
C=CCNC(=O)COC(=O)c1cc(S(=O)(=O)N2CCCCC2)ccc1Cl	none
COc1ccc(C(NC(=O)C2CCN(Cc3ccc(Oc4ccccc4)cc3)CC2)c2ccccc2C)cn1 (stereo unspecified)	E coli Lon inh 15 (no result: MCL1 BIM primary, Bcl-xL primary, GLD-1 TGE inh, LANA DNA inh, Keap1-Nrf2 PPI) | E coli Lon conf inactive

Screens from PubChem BioAssay.
